Most compounds without a hit are left out; they make up all but 2.4% or so of the library.
M1 PAM: potentiates human M1 receptor response to acetylcholine | P11229 | CHO-K1 hM1, Fluo-8 calcium fluorescence, ACh EC20; 0% = ACh EC20, 100% = maximal ACh | activation, % at 3 µM | 0.088% of 360,000 active | AID 588819; in the data active = activation above about 19%, passing the limit was not always enough
Target sequence (P11229 whole entry, looked up): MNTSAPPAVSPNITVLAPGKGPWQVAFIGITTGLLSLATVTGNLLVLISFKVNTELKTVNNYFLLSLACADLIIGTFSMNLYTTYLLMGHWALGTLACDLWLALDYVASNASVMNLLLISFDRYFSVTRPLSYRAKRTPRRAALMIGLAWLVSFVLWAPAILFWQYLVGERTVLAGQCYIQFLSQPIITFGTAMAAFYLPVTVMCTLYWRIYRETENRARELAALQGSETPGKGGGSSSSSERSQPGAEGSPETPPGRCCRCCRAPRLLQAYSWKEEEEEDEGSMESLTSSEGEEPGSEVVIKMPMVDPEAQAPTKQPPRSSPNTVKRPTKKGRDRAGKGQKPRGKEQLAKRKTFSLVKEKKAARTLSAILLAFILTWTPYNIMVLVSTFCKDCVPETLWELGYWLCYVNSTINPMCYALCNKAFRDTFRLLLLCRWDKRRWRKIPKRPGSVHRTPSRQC
M1 ag parental: M1 agonist counterscreen hit in parental CHO-K1 cells; AID 602248; 0.48% of 360,000 active; activation, % at 3 µM; Fluo-8 calcium fluorescence; scaled to maximal ATP response, vehicle zero; in the data active = activation above about 15%;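 note: untransfected CHO-K1 host cells lacking M1 receptor as counterscreen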
CHO-K1 Ca antag: nonselective inhibitor or artifact in parental CHO-K1 cells. ATP-induced calcium, Fluo-8 fluorescence. inhibition, % at 3 µM. 0.6% of 360,000 active;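 active = inhibition above a per-plate cutoff, the plate's mean sample inhibition plus 3 SD, cut at about 24% in these data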
CHO-K1 Ca PAM: M1 PAM counterscreen hit in parental CHO-K1 cells; ATP EC20, Fluo-8 calcium fluorescence; 0% at ATP EC20, 100% at ATP max; activation, % at 3 µM; 0.02% of 360,000 active; AID 602247;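 active = activation above the run cutoff, the mean activation of all test compounds plus 3 SD, cut at about 40% in these data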;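 note: peak over basal fluorescence ratio in a 140 s read after ATP addition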
M1 ag: activates human CHRM1 receptor; CHO-K1 hM1, Fluo-8 calcium fluorescence, agonist mode; 0% DMSO, 100% acetylcholine EC100; P11229; activation, % at 3 µM; 0.33% of 360,000 active;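 active = activation above the run's mean compound activation plus 3 SD, cut at about 16% in these data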;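 note: peak over basal fluorescence ratio within a 140 s kinetic read after compound addition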
CHRM1 antagonist: antagonists of human M1 muscarinic receptor; CHO-K1 hM1, Fluo-8 calcium fluorescence, ACh EC80 antagonist; 1.3% of 360,000 active; AID 588852; inhibition, % at 3 µM;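 active = percent inhibition above its own plate's cutoff, namely the mean of that plate's compound wells plus 3 SD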;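 note: peak over basal fluorescence ratio during 140 s after agonist addition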
Numbers stand for hits; – = inactive; ! = repeats disagree.

SMILES	M1 PAM	M1 ag parental	CHO-K1 Ca antag	CHO-K1 Ca PAM	M1 ag	CHRM1 antagonist
CC(=O)N1CCc2cc(S(=O)(=O)N3CCc4ccccc4C3)ccc21	–	–	–	–	–	–
CCCN1CCC(NC(=O)Cc2cccc(C)c2)CC1	–	–	–	–	–	–
Cc1cccc(C(=O)NCC(=O)NC2CCN(Cc3ccccc3)CC2)c1	–	–	–	–	–	–
CN(C)c1ccc(NC(=O)c2sc(SCC(=O)Nc3nccs3)nc2N)cc1	–	–	–	–	–	23.6
CCOC(=O)c1cc(CC)sc1NC(=O)COC(=O)c1ccccn1	–	–	–	–	–	–
CCC1(c2ccccc2)NC(=O)N(CC(=O)N(CC(=O)Nc2ccccc2C(F)(F)F)Cc2ccco2)C1=O (stereo not given)	–	–	–	–	18	–
CCN(CC)c1ccc(/C=C(\C#N)C(N)=O)cc1	–	–	–	–	–	–
CCN1C(=O)c2ccc(C(=O)Nc3ccc4c(c3)OCO4)cc2C1=O	–	–	–	–	–	–
O=C(NCCc1ccccc1)c1c[nH]c2c(F)cccc2c1=O	–	–	–	–	–	–
COC(=O)c1ccc(CN2CCC(Oc3cccc(C(=O)N4CCCC4)c3)CC2)cc1	–	–	–	–	–	94.4
O=C(NNC(=O)C1C2C=CC(C2)C1C(=O)O)c1cc(Cl)ccc1O (stereo not given)	–	–	–	–	–	–
COC(=O)c1ccc(NC(=O)Cn2nc(-c3ccncc3)nc2SCC(=O)Nc2nccs2)cc1	–	–	–	–	–	33
Cc1cc(Nc2ccccc2)nc(NCc2ccccc2)n1	–	–	27.1	–	–	–
CCn1cc(C(=O)NC2CCCc3c2cnn3-c2cccc(C)c2C)cn1 (stereo not given)	–	–	25.1	–	–	30.6
COC(=O)c1nn(-c2ccc(OC)cc2)c(=O)cc1NN	–	–	–	–	–	59
O=C(Nc1ccccc1N1CCN(C(=O)c2ccc(Cl)cc2)CC1)c1ccc(Br)cc1	–	–	27	–	–	–
CCN(CC(=O)Nc1ccccc1C(F)(F)F)C(=O)C1CC(=O)N(Cc2ccccc2)C1 (stereo not given)	–	–	–	–	–	–
CC(C)C[C@H](NC(=O)N1CCn2c1nc1ccccc12)C(=O)N[C@H](Cc1ccccc1)C(=O)O	–	–	–	–	–	–
CCOC(=O)C1CCN(S(=O)(=O)c2ccc3[nH]c4c(c3c2)CCCC4)CC1	–	16.0	–	–	–	–
COc1ccc(C(=O)NC(=S)Nc2ccc(CN3CCCCC3)cc2)cc1Cl	–	–	–	–	–	29
CC(=O)[C@@]1(O)CC[C@H]2[C@@H]3CCC4=CC(=O)CC[C@]4(C)[C@H]3[C@@H](O)C[C@@]21C	–	–	–	–	–	–
COc1ccc(CCNCCC(c2ccccc2)c2ccccc2)cc1OC	–	–	–	–	–	–
Fc1ccccc1CN1CCCCCCC1	–	–	–	–	–	–
CC1CCN(CC(=O)Nc2ccccc2-c2ccccc2)CC1	–	–	–	–	–	33
O=C(CSCC(=O)N1CCCCC1)Nc1nc(-c2ccc(Cl)s2)cs1	–	–	–	–	–	31
SMILES	M1 PAM	M1 ag parental	CHO-K1 Ca antag	CHO-K1 Ca PAM	M1 ag	CHRM1 antagonist
C#Cc1ccc([C@@H]2C=C(C(=O)Nc3ccccc3)O[C@H](OCC)[C@H]2CCCO)cc1	–	–	–	–	–	–
O=C(COC(=O)[C@@H]1CC(O)CN1S(=O)(=O)c1ccc(Cl)cc1)NC(=O)NCc1ccccc1 (stereo not given in full)	–	–	–	–	–	–
O=C(NC(Nc1nc2ccc([N+](=O)[O-])cc2s1)(C(F)(F)F)C(F)(F)F)c1ccccc1Cl	–	–	28	–	–	–
COc1ccc(CN(C)CC(O)COC(c2ccccc2)c2ccccc2)c(OC)c1OC (stereo not given)	–	27.8	–	–	–	–
Cc1ccc(NC(=O)C(OC(=O)c2ccc(F)cc2)c2ccccc2)cc1Cl (stereo not given)	–	–	–	–	–	40
CCN(CC)CCN1CNC(=S)NC1	–	–	–	–	–	–
CN(CC(=O)Nc1ccc(Cl)cc1F)C1=NS(=O)(=O)c2ccccc21	–	–	–	–	–	–
CCCNc1nc(C)cc(-c2cc(C(=O)NC3CCCC3)on2)n1	–	–	–	–	–	–
CS(=O)(=O)N1CCc2ccc(NC(=O)C3CCCO3)cc2C1 (stereo not given)	–	–	–	–	–	–
CCN(CC)CCCOC(=O)C(c1ccccc1)c1ccccc1	–	–	–	–	–	100.6
CC(=O)NCCC(=O)NCC1(N(C)Cc2ccccc2)Cc2ccccc2C1	–	16	–	–	–	–
CC1=C(C(=O)OC(C)C)C(c2cccs2)NC(=S)N1 (stereo not given)	–	–	–	–	–	–
Cc1ccc(CC(=O)Nc2ccccc2-c2ccccc2)cc1C	–	–	25	–	–	–
CN(C)CC/C=C1\c2cc(F)ccc2CSc2ccccc21	–	–	–	–	–	99
CCn1cc(S(=O)(=O)CC(=O)Nc2ccc(C)cc2)c2ccccc21	–	–	27	–	–	–
O=[N+]([O-])c1cccc(COc2ccc(CN3CCCCC3)cc2)c1	–	–	–	–	–	86.7
COc1ccc(NC(=O)Nc2ccc3c(c2)CC(=O)N([C@H](C)CO)C[C@H](C)[C@H](CN(C)Cc2ccc(C(=O)O)cc2)O3)cc1	–	–	–	–	–	–
NC(N)=NN=C1CCC(c2ccccc2)CC1 (stereo not given)	–	–	–	–	–	–
COc1ccc(NC(=O)CN2CCN(C3c4ccccc4-c4ccccc43)CC2)c(OC)c1	–	–	–	52	–	–
CC(C)c1ccc(NC2CCCN(C(=O)CSc3nncn3C)C2)cc1 (stereo not given)	–	–	–	–	–	–
CC(C)Oc1ccc(CN2CCC2(C)C(=O)Nc2ccc3c(c2)OCO3)cc1 (stereo not given)	–	–	–	–	–	–
O=C(CCCc1nc2ccccc2s1)NCc1ccccc1	–	–	–	–	–	–
Cc1ccc2oc(C(=O)N3CCN(Cc4nccn4C)CC3)c(C)c2c1	–	–	–	–	–	–
O=C(NCc1ccccc1)C12CC3CC(CC(Br)(C3)C1)C2	–	–	–	–	–	–
COC(=O)c1ccc2nc(NC(=O)C(C)(C)C)sc2c1	–	16.8	–	–	–	–
CCC(C)c1ccccc1NC(=O)c1cccc(-n2cnnn2)c1 (stereo not given)	–	–	–	–	–	–
COc1cc2[nH]c3c(=O)n(N)c(=O)[nH]c3c2cc1OC	–	–	–	–	–	41.1
